The record followed here is PubChem BioAssay (Tox21).

Each structure is given as a SMILES string. Results filed as inconclusive are left out. Activity calls are given as the source filed them. Calls come from the whole dose curve; as a rule, active = well fitted cell-killing curve with a large enough effect in the repeat runs; inconclusive = weak or mixed curves; inactive = flat fitted curve, though single readings scatter.
% is set by controls: 0 for no effect and ±100 for the full control effect; potency is the fitted concentration of half-maximal effect.

The nature of this assay: qHTS assay to identify small molecule antagonists of the estrogen related receptor (ERR) signaling pathway from Tox21 library - cell viability counter screen (AID 1224834). Note: nearly all actives have a fitted effect of over 30% in size. The following applies: ERR reporter cells viability, CellTiter-Fluor, 17.5 h; series mostly up to 92.4 µM; viability change, negative = cytotoxic: at the top concentration. In short, it runs like this: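 ERR cells, 2,000/well; 6 h settle at 37 C/5% CO2; pin-tool compound transfer in DMSO; 17.5 h at 37 C; CellTiter-Fluor, 30 min; fluorescence intensity.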
(In qHTS, concentration-response curves come from the screen itself.)
As to `Oc1cccc(Nc2ccccc2)c1`, the “viability change, negative = cytotoxic” value was -8.94% (inactive).
Turning to `Cc1cc2c(OCC(CNC(C)(C)C)OC(=O)c3ccccc3)cccc2[nH]1` (stereo not given), the “viability change, negative = cytotoxic” value was 3.39% [at 42.5 µM] (inactive).
For the compound `CCC1(CO)COCOC1`, the “viability change, negative = cytotoxic” value is 0.861% (inactive).
On the same count and under the same terms, the result for `CC(C)(C)C(=O)C(=O)O` reads 1.02% (inactive).
With `CCCCOc1ccc(OCCCN2CCOCC2)cc1`, the “viability change, negative = cytotoxic” value is -3.45% [at 42.5 µM] (inactive).
Consider `O=[N+]([O-])c1cc(C2CCCCC2)c(O)c([N+](=O)[O-])c1`, for which the Potency is 12.2 µM (active).
As for `CN1CCCC(n2nc(Cc3ccc(Cl)cc3)c3ccccc3c2=O)CC1` (stereo not given), the Potency was 29.8 µM (active).
With `C(=C\c1ccccc1)/c1ccccc1`, the “viability change, negative = cytotoxic” value was 0.758% (inactive).
Turning to `Clc1cc(Cl)nc(Cl)n1`, the “viability change, negative = cytotoxic” value was -4.04% (inactive).
As to `O=C1NCCN1CCO`, the “viability change, negative = cytotoxic” value was 0.54% (inactive).
Turning to `CCCCCCCCOc1ccc(C(=O)O)cc1`, the “viability change, negative = cytotoxic” value is -4.74% (inactive).
For `Oc1c(I)cc(I)c2cccnc12`, the Potency was 29.8 µM (active).
For `CCOC(=O)c1ccc(I)cc1`, the “viability change, negative = cytotoxic” value is 1.41% (inactive).
In the case of `Cc1cc(O)ccc1O`, the Potency is 61.8 µM (active).
Regarding `c1csc(SSc2cccs2)c1`, the Potency was 54.5 µM (active).
Take `O=C1c2ccccc2C(=O)c2c(O)c(O)cc(O)c21`: the Potency was 30.6 µM (active).
Consider `CCOC(=O)/C=C/C(=O)OCC`, for which the “viability change, negative = cytotoxic” value is 0.729% (inactive).
On the same count and under the same terms, the result for `CCCCCCCC/C=C\CCCCCCCCO` reads -1.13% (inactive); that for `O=C1Cc2cc(Cl)ccc2N1`, 3.43% [at 42.5 µM] (inactive).
Turning to `CC(C)COCC(CN(Cc1ccccc1)c1ccccc1)N1CCCC1` (stereo not given), the Potency is 26.6 µM (active).
In the case of `C=CC(=O)[O-].C=CC(=O)[O-].[Zn+2]`, the “viability change, negative = cytotoxic” value was 1.4% (inactive).
For the compound `Nc1nnc(-c2ccc([N+](=O)[O-])o2)o1`, the Potency is 48.6 µM (active).
For the compound `C=C1CCC2CC1C2(C)C` (stereo not given), the “viability change, negative = cytotoxic” value is 0.436% (inactive).
In the case of `O=C(O)c1cccc(-c2noc(-c3ccccc3F)n2)c1`, the “viability change, negative = cytotoxic” value is -1.22% [at 42.5 µM] (inactive).
Take `CC(=O)OCCN(CCOC(C)=O)c1ccc(N=Nc2ccc([N+](=O)[O-])cc2C#N)cc1`: the Potency is 48.6 µM (active).
